High-throughput results (PubChem BioAssay)
Pf growth 48h – Primary qHTS for delayed death inhibitors of the malarial parasite plastid, 48 hour incubation; P. falciparum luciferase growth in erythrocytes, 48 h; Potency, µM (doses to about 28.7 µM), for the others: at the highest dose activity change, negative = inhibition, actives largely listed as inhibitors; hit rate 5.9% among 310,000; further: potency means the concentration at half of the fitted maximal effect
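In quantitative HTS format, infected erythrocytes bearing luciferase-reporter parasites were treated for a single generation at 37 C. Luminescence after adding detection reagent served as the growth measure.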
Marburg entry inh – qHTS for inhibitors of binding or entry into cells for Marburg Virus | Potency, µM (top dose mostly 37.8 µM), inactives show top-dose activity change, negative = inhibition, most hits filed as inhibitors | Marburg virus pseudotyped entry inhibition, cell reporter | AID 540276, 2011 | hit rate 1.8% among 300,000; calls by dose curve; tested in HEK293 cells; further: potency means the concentration at half of the fitted maximal effect
Lassa entry inh – qHTS for Inhibitors of binding or entry into cells for Lassa Virus. Lassa virus pseudotype entry inhibition, cell reporter. Potency, µM (series often up to 37.9 µM), without a hit: at the highest dose activity change, negative = inhibition, actives largely listed as inhibitors. hit rate 1.2% among 300,000; calls by dose curve; tested in HEK293 cells; further: potency means the concentration at half of the fitted maximal effect; nearly all actives have a fitted effect of over 50% in size
Pf growth 96h – Primary qHTS for delayed death inhibitors of the malarial parasite plastid, 96 hour incubation | Potency, µM (series often up to 28.7 µM), without a hit: top-dose activity change, negative = inhibition, usual class: inhibitors | AID 504834, 2011 | P. falciparum luciferase reporter growth, 96 h | hit rate 6.9% among 320,000; further: potency means the concentration at half of the fitted maximal effect
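Readout is luminescence from an integrated firefly luciferase in P. falciparum. Red cells, 2% hematocrit and 0.05% parasitemia final, were cultured with compound through two parasite generations (96 hours) at 37 C, 5% CO2.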
HCMV inh – qHTS Assay for inhibitors of the human cytomegalovirus (HCMV). HFF cells, HCMV-luciferase reporter, 72 h; hits give low values. activity change, negative = inhibition, % at 57.5 µM. hit rate 4.5% among 410,000. AID 1259415, 2018; in the data active means activity change below about -60%; inconclusive means no clear call, values can overlap the other calls; inactive means above about -39%
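After 16 h attachment at 37C, HFF cells received test compound and HCMV-luciferase (1 PFU/cell); reporter luminescence read 72 h later, data normalized against buffer-only and known inhibitor Salinomycin.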
HCV inhibitor – qHTS Assay for Inhibitors of Hepatitis C Virus (HCV). Huh7.5.1 HCVcc-Cre infection, luciferase reporter, 44 h. Potency, µM (series often up to 41.8 µM), for the others: top-dose activity change, negative = inhibition, hits mostly inhibitors. hit rate 3.4% among 340,000. AID 651820, 2012; further: potency means the concentration at half of the fitted maximal effect
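1,000 cells/well; 4 h culture; + compound; + HCVcc-Cre (~0.5 moi); 44 h; luciferase substrate, RT 15 min; read 15 sec.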
The depositor's hits bear a star; ? = inconclusive; . = not tested or not shown; [ ] = remark or other dose. Sampled rows, rich in hits. Any-hit rate of the full collection: about 14%. Unless noted, the call rests on the fitted dose curve; in most records, active means well fitted inhibition curve with a large enough effect; inconclusive means small, poorly fitted or top-dose-only effect, or another doubt; inactive means no such curve, though single readings can be large or run the other way. On the % scale 0 is the no-effect control and ±100 the full control effect.

SMILES | Pf growth 48h | Marburg entry inh | Lassa entry inh | Pf growth 96h | HCMV inh | HCV inhibitor
COc1ccc(Cl)cc1NC(=O)CSc1nnc(C)n2c1cc1sccc12 | . | . | -3%[46.1 µM] | . | -20 | .
CN(CCN1CCOCC1)C(=O)C1CCC(=O)N(Cc2ccc(Cl)cc2)C1 (centres undefined) | . | . | . | . | 32 | .
Cc1cc(C)c(NC(=O)CSc2nccn2C)c(C)c1 | 15% | 11% | ? | 0.074µM* | 61 | 9%
Cc1ccc(NNC(=O)C(O)(c2cccc(C(F)(F)F)c2)c2cccc(C(F)(F)F)c2)cc1 | 13µM* | ? | ? | ? | -89* | ?
Cn1cc(CCCBr)c2ccccc21 | . | . | . | . | 10 | .
O=C(CSc1ccccc1Cl)N1CCC(c2nc3ccccc3s2)CC1 | -2% | -15% | 2% | 21% | 2 | ?
N#C/C(=N\Nc1ccc(S(=O)(=O)N2CCc3ccccc32)cc1)C(N)=S | ? | -17%[46.1 µM] | -25% | ? | -30 | -26%
CCC(C)(C)NC(=O)C(c1ccncc1)N(Cc1ccc(C)cc1)C(=O)c1csnn1 (centres undefined) | -30% | -1% | 1% | 4.7µM* | -39 | ?
CC1(C(=O)NS(=O)(=O)c2ccccc2Cl)CCN1C(=O)C1(c2ccc(Cl)cc2)CC1 (centres undefined) | . | . | . | . | -4 | .
Fc1ccc(CNC(=S)NCc2cccc(Cl)c2)cc1 | ? | 1%[46.1 µM] | ? | 10µM* | -23 | 5%
CCOC(=O)c1ccc(NC(=O)CSc2nnc(-c3cccs3)n2CC)cc1 | ? | -5% | -19% | . | -11 | ?
CCOC(=O)[C@H]1[C@H]2COc3ccc(Cl)cc3[C@@H]2N2C(=O)c3cc(Cl)ccc3NC(=O)[C@@]12C | ? | . | . | 10µM* | -26 | ?
COc1ccc(OC)c(CN2CCCC(C(=O)c3ccccc3SC)C2)c1 (centres undefined) | ? | 2.5µM* | ? | 0% | -63* | 10µM*
CCCCCCCCN1C(=O)[C@H](CC(=O)N2CCOCC2)C[C@@]2(C(=O)OC)CC(C)(C)CC=C12 | . | . | . | . | 26 | .
C=CCc1cccc(CNc2nc3ccccc3n2CC)c1O | 15µM* | ? | ? | . | -20 | ?
Cc1ccc(S(=O)(=O)N2CCCCC2)cc1NC(=O)COC(=O)c1ccc(O)cc1 | ? | 9%[46.1 µM] | 3%[46.1 µM] | 0.23µM* | -4 | ?
CCCSCCCNC(=O)c1ccc2c(c1)nc1n2CCCCC1 | . | . | -1%[46.1 µM] | . | 46 | .
Cc1cc(C)n(CCC(=O)N/N=C/c2ccc(O)cc2)n1 | 9% | 22% | -11% | -25% | 19 | 33%
S=C(NCCc1cccc(Cl)c1)NCc1ccccc1 | 4% | . | . | ? | . | .
COc1ccccc1NC1SC(=O)N(c2ccccc2)C1=O (centres undefined) | 35% | 16% | 12% | . | 32 | 1%
O=C(Cc1n[nH]c(=O)c2ccccc12)OCC(=O)c1ccc2c(c1)OCCO2 | 10% | ? | ? | -1% | -87* | -8%
CCc1ccc(N/C(=N/c2nc(C)cc(C)n2)NC(C)=O)cc1 | . | . | . | ? | -60* | -2%
COC(=O)C(NC(=O)CCc1c(C)nc2c(c(C)nn2-c2ccccc2)c1C)C(C)C (centres undefined) | 6.6µM* | 25%[46.1 µM] | -7%[46.1 µM] | 1% | 7 | ?
COc1ccccc1COCC(O)CN1CCN(S(=O)(=O)c2cccc(F)c2)CC1 (centres undefined) | -26% | . | . | -26% | 33 | 5%
CCCCNC(=S)Nc1ccc(SC(F)F)cc1 | ? | ? | ? | ? | 0 | 11µM*
SMILES | Pf growth 48h | Marburg entry inh | Lassa entry inh | Pf growth 96h | HCMV inh | HCV inhibitor
Cc1ccc(-c2noc(CSc3nnc(-c4ccncc4)n3-c3ccc(C)cc3)n2)cc1 | ? | ? | -26% | 12µM* | 15 | ?
Cn1c(C(=O)c2ccncc2)cc2ccccc21 | 13µM* | . | . | ? | -20 | 10%
NC(=O)CC1(c2ccccc2)CCCCC1 | . | . | . | . | -31 | .
COc1ccccc1OCC(=O)N/N=C/c1c(O)ccc2ccccc12 | 2.6µM* | . | . | ? | -109* | .
CCC(=O)N1CCC(C)(C(=O)NCc2cccc(OC)c2)C1 (centres undefined) | . | . | . | . | -14 | .
CCCCN(CC)CCNC(=S)Nc1ccc2nc(N3CCN(C)CC3)cc(C)c2c1 | 1.7µM* | 3.5µM* | ? | ? | -3 | 0.89µM*
OC12CCCCC1C(c1ccccc1)NCC2 (centres undefined) | 1% | -10% | 3% | -16% | -33 | -9%
CC(C)C[C@H](NC(=O)c1nc[nH]c1C(=O)N1CCN(C(=O)OC(C)(C)C)CC1)C(=O)OC(C)(C)C | ? | . | . | ? | -96* | ?
Cn1c(=O)[nH]c(=O)c2c1nc(N1CCCCCC1)n2CCCSc1nnnn1-c1ccccc1 | ? | -26% | ? | 2.3µM* | . | -11%
O=C(C1=C[C@@H](c2coc3ccccc3c2=O)C[C@@H](OCCCCO)O1)N1CCN(Cc2ccccc2)CC1 | ? | . | . | ? | -3 | 11%
CSCCC(NC(=O)c1ccccc1Cl)C(=O)NCCOc1ccc(C)cc1 (centres undefined) | . | . | . | . | -3 | .
CC(=O)c1c(O)c(C)c(O)c2c1OC1=CC(=O)[C@H](C(C)=O)C(=O)[C@]12C | . | 11% | . | . | . | .
C=CS(=O)(=O)c1sc(Cl)c(N2CCOCC2)c1[N+](=O)[O-] | -7% | 5µM* | 3.2µM* | -13% | -72* | ?
O=C(Cn1c(=O)c2cccn2c2ccccc21)NCCc1ccc(Cl)cc1 | 27% | ? | 14%[46.1 µM] | 10µM* | -7 | -3%
Cc1ccc(N2C(=O)NC(=O)C(CCc3ccccn3)(Cc3cccc(Cl)c3Cl)C2=O)cc1 (centres undefined) | -15% | 10% | 6% | 2.3µM* | -34 | 7%
COC(=O)c1cccc(NS(=O)(=O)c2cccs2)c1C | 19% | -8% | 3% | . | 55 | 17%
C[C@H](NC(=O)/C=C/[C@H]1O[C@@H](n2ccc(=O)[nH]c2=O)[C@H](O)[C@@H]1O)C(=O)O | . | . | . | . | 22 | .
CCN(CC(=O)Nc1cccc(OC)c1)C(=O)c1cccc(S(=O)(=O)N2CCc3ccccc32)c1 | 12µM* | ? | -20% | ? | -33 | -12%
